Screens from PubChem.
Compounds with a hit are over-represented: about 2% of the library has one in this group of screens.
CHT inh: inhibitors of human choline transporter CHT | High affinity choline transporter 1 (Homo sapiens), Q9GZV3 | CHT-expressing cells, membrane potential dye, choline response; active compounds read low | B-score at 10 µM | 0.86% of 310,000 active | AID 488975, 2010;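 active = B-score over 3 SD under the library average, and starting fluorescence ratio not unusually high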;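 also: choline stimulus applied at its EC90 after an EC20 pre-addition; B-score computed on integrated fluorescence ratio after choline addition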
Target sequence (Q9GZV3 whole entry, looked up): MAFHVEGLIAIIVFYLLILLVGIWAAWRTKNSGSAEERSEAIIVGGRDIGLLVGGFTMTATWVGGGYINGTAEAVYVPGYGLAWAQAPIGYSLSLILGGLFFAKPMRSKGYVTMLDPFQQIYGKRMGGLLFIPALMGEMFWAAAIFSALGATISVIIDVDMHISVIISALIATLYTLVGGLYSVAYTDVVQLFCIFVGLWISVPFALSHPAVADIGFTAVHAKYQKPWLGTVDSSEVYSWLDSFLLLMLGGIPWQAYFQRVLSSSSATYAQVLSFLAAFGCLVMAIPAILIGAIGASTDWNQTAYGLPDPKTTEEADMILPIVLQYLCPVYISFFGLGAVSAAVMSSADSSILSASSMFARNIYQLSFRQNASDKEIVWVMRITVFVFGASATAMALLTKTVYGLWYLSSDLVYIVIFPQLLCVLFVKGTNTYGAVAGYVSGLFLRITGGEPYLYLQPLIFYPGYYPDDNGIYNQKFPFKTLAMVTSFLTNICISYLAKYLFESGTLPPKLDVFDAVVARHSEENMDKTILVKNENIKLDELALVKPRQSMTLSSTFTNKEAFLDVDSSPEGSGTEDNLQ
CHT PAM: CHT positive allosteric modulators, primary screen, cell-based, membrane potential dye, choline EC20; High affinity choline transporter 1 (Homo sapiens), Q9GZV3; CHT-expressing cells; active compounds read high; LV-AA mutant CHT in HEK293 cells; B-score at 10 µM; 0.49% of 310,000 active;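 active = initial fluorescence not abnormally high and integrated response B-score, plate-corrected, over 3 SD above library mean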
EP2 mod: EP2 receptor modulators, cAMP readout, primary screen, cell-based, HTRF cAMP, PGE2 stimulation; AID 940, 2007; Prostaglandin E2 receptor EP2 subtype (Homo sapiens), P43116; EP2-expressing cells, cAMP HTRF FRET, PGE2 co-stimulation; induction, % at 25 µM; 0.83% of 260,000 active;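 active = compounds whose cAMP rise, as percent of the full-agonist control response, exceeds 60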;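 also: rat C6 glioma line stably carrying human EP2 under a CMV promoter; the protocol text gives 20 µM as final concentration; 100% = response of wells given 1 µM PGE2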
PGE2 EP2 inh: human EP2 receptor antagonists, primary screen, TR-FRET cAMP, C6 glioma cells; Prostaglandin E2 receptor EP2 subtype (Homo sapiens), P43116; C6 glioma cells expressing human EP2; cells stimulated with saturating PGE2; inhibition, % at 25 µM; 0.52% of 260,000 active; AID 1422, 2008;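 active = percent inhibition above 40 after rounding to a whole number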;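 also: rat C6 glioma host cells with rolipram phosphodiesterase inhibitor present; the protocol text gives 20 µM as final concentration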
EP2 cAMP induct: cAMP induction in EP2, EP4, beta2-AR and parental cells, confirmation, counter-screen for EP2 modulator project, cell-based, five parallel assays, C6 glioma, HEK293; shares compounds with EP2 mod; cAMP HTRF induction; plus low (about EC15) PGE2 agonist; calls only at 20 µM (by protocol); 47% of 1,300 active; AID 1080, 2008;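 active = cAMP induction above 50% in the main assay while under 30% in all four parallel counter assays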;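 also: rat C6 glioma cells stably expressing human EP2 receptor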
Starred values were filed as active, the others as inactive; i = inactive; . = no result given; + = active, no number; ! = not confirmed by another sample.

SMILES	CHT inh	CHT PAM	EP2 mod	PGE2 EP2 inh	EP2 cAMP induct
COCCn1nnnc1C(c1cc2ccc(C)c(C)c2[nH]c1=O)N1CCN(C)CC1 (stereo unspecified)	.	.	-20.6	5.9	.
CCCCC1(C)OC(=O)C(=Cc2ccc(-c3ccc(Cl)c(C(=O)O)c3)o2)C(=O)O1 (stereo unspecified)	i	i	-1.7	16.4	.
COc1ccc2c(c1)CC[C@@H]1[C@@H]2CC[C@]2(C)[C@@H](C(C)=O)C[C@@H]12	i	i	.	.	.
Cc1cccc(COCC(CC(C)C)N2CCN(C(=O)c3ccc(C(F)(F)F)cc3)CCC2=O)c1 (stereo unspecified)	i	i	33.3	6.5	.
CC(C)Oc1nc(-c2ccccc2O)nc2ccccc12	i	i	79.9*	9.9	+
COc1ccc(Cn2nnnc2C(c2cc3ccc(C)c(C)c3[nH]c2=O)N2CCC(C)CC2)cc1 (stereo unspecified)	.	.	-10.5	17.7	.
CCOc1ccc(C(=O)N2CCC(n3nnc4ccccc43)CC2)cc1	.	.	-8.2	4.0	.
COc1ccc(-c2cc(C(F)(F)F)nc(N3CCOCC3)n2)cc1OC	i	i	69.7*	5.5	+
Cc1ccccc1Nc1cccc2nonc12	i	i	66.5*	6.8	+
CC1=NN(C(=O)c2csc(C)c2)C(O)(C(F)(F)F)C1 (stereo unspecified)	i	i	6.1	.	.
COc1cc(-c2nc(-c3cccc(C)c3)no2)cc(OC)c1OC	i	i	61.0*	15.6	i
Cc1cccc(-n2c(CCn3nc(C)c([N+](=O)[O-])c3C)n[nH]c2=S)c1	i	i	61.5*	11.3	i
CCn1c2ccccc2c2cc(Nc3cc(C)nc4ncnn34)ccc21	i	i	82.7*	8.0	+
CC(=O)Oc1ccc(N(C(C)=O)S(=O)(=O)c2cccs2)cc1	i	i	15.5	6.8	.
Cc1cccc2cc(CN(Cc3cccs3)C3(c4nnnn4C4CCCC4)CCCC3)c(=O)[nH]c12	i	i	65.7*	12.6	i
Cc1cccc2cc(CN(Cc3cccnc3)Cc3nnnn3CC3CCCO3)c(=O)[nH]c12 (stereo unspecified)	.	.	-3.8	6.4	.
O=C(Cc1ccc(F)cc1)NCCn1nc(-c2ccco2)ccc1=O	.	.	4.4	7.1	.
CCOc1ccc(NS(=O)(=O)c2cc(NC(=O)CCS(=O)(=O)c3ccc(C)cc3)ccc2OC)cc1	-5.14*	i	-41.6	0.5	.
Cc1nc(CCN2C(=O)c3ccccc3C2=O)cs1	i	i	33.8	4.1	.
COc1nc(-c2ccccc2)nnc1-c1ccccc1	.	.	74.6*	5.3	i
Cc1ccc(-c2nn(-c3ccccc3)cc2CN(Cc2ccccc2)C(=O)c2ccco2)o1	i	i	79.6*	8.6	+
Cc1cc(C)c2c(n1)sc1c(=O)n(Cc3ccccc3Cl)nnc12	.	.	66.7*	.	i
O=C(COC(=O)CNC(=O)c1ccc(Cl)cc1Cl)NCC1CCCO1 (stereo unspecified)	i	i	.	.	.
Cc1ccc(N=N/C(=C\O)C(=O)c2ccc(Cl)cc2)cc1	i	i	88.8*	5.9	+
CCCCCCCn1c(=N)n(CC(O)c2ccco2)c2ccccc21 (stereo unspecified)	i	i	-67.7	8.9	.
SMILES	CHT inh	CHT PAM	EP2 mod	PGE2 EP2 inh	EP2 cAMP induct
C=CCn1c(=O)c2c(nc(-c3ccc(S(=O)(=O)O)cc3)n2C)n(C)c1=O	i	i	66.2*	19.1	i
CC(=O)Nc1ccc(NS(=O)(=O)c2ccc3c4c(cccc24)C(=O)N3C)cc1	.	.	-15.5	23.0	.
Cc1nn(C(C)CC(=O)N2CCc3c([nH]c4ccc(Cl)cc34)C2)c(C)c1C (stereo unspecified)	.	.	-75.9	7.2	.
Nc1nn2cc(-c3ccccc3)nc2c2ccccc12	i	i	-58.7	8.4	.
COC(=O)CC1C(=O)NCCN1Cc1cnc(N2CCCCC2)nc1 (stereo unspecified)	.	.	13.3	12.3	.
O=C(NC1CCCCC1)C(c1ccccc1F)N(CC1CCCO1)C(=O)c1csnn1 (stereo unspecified)	.	.	-3.1	12.3	.
CCCN(CC(=O)Nc1ccccc1C)C(=O)c1ccc(Cl)c(S(=O)(=O)N2CCCC2)c1	i	i	.	.	.
Cc1cc(C)n(-c2ccc(Cl)cc2)c(=O)c1C#N	.	.	-14.5	5.2	.
Clc1ccc(Cn2c(/C=C/c3ccco3)nc3ccccc32)cc1	i	i	68.8*	9.4	+
CCn1c(=O)oc2cc(S(=O)(=O)NC3(c4ccc(F)cc4)CC3)c(Cl)cc21	.	.	-78.3	3.5	.
COc1ccc(-n2c(CCc3ccccc3)nnc2SCC(=O)c2ccccc2)cc1	i	i	52.5	14.9	i
CC(O)CNc1ncnc2scc(-c3ccccc3)c12 (stereo unspecified)	.	.	-40.7	3.5	.
c1ccc(-c2c(-c3ccccc3)n(Cc3ccco3)c3ncnc(NCCCn4ccnc4)c23)cc1	i	i	-20.9	48.7*	.
Cn1c(=O)c(=O)n(C)c2cc(N3CCOCC3)c(NS(=O)(=O)c3ccc([N+](=O)[O-])cc3)cc21	i	i	.	.	.
COc1ccc(OC)c(CC(=O)N2CCC(O)(c3ccccn3)CC2)c1	.	.	-13.5	.	.
Cc1cccc(C2(O)CCN(CC(O)c3ccc(Cl)cc3)CC2)c1 (stereo unspecified)	.	.	-65.5	8.7	.
Cc1cc(=O)n2c3ccccc3n(CC(O)CN3CCC(C)CC3)c2c1C#N (stereo unspecified)	.	.	-5.2	3.4	.
O=C(N/N=C/c1ccc[nH]1)c1ccccc1OCc1ccccc1Cl	i	i	65.8*	8.5	+
O=C1Nc2cc(C(=O)NCCCN3CCOCC3)ccc2S/C1=C/c1ccccc1F	i	i	.	.	.
Cc1cc(N2CCCC2)nc2ccc(NC(=S)NCCCN3CCC(C)CC3)cc12	-7.9*	i	-31.6	4.1	.
COc1cc(N=c2ssnc2Cl)c(OC)cc1Cl	i	i	-51.5	6.6	.
Cc1ccc(N=Nc2c(O)c3ccccc3[nH]c2=O)c(S(=O)(=O)N(C)C)c1	.	.	-17.5	48.1*!	.
COc1ccc2c(c1OC)C(=O)O[C@H]2[C@H]1c2c(cc3c(c2OC)OCO3)CCN1C	.	.	67.9*	9.7	.
O=C(O)c1cnc2nc[nH]n2c1=O	.	.	-34.2	9.2	.
O=C(Cn1c(=O)oc2ccccc21)Nc1ccc(S(=O)(=O)N2CCCC2)cc1	.	.	-52.9	10.5	.
SMILES	CHT inh	CHT PAM	EP2 mod	PGE2 EP2 inh	EP2 cAMP induct
Cc1sc(NC(=O)Cc2ccc3c(c2)OCO3)nc1-c1ccc2c(c1)CCN2C(=O)c1cccc(F)c1	i	i	72.1*	5.5	i
CCn1ncc(Cl)c1C(=O)Nc1cc(Cl)ccc1Cl	i	i	69.9*	7.3	+
CCn1c(-c2ccccc2Cl)nn(CC(=O)Nc2ccc(OC)cc2)c1=S	i	i	13.1	13.1	.
CO/N=C/C(=N\Nc1ccccc1)C(=O)c1ccccc1	i	i	84.3*	2.0	+
CCOc1ccccc1/C=N/NC(=O)c1nnn(-c2nonc2N)c1CN1CCC(C)CC1	i	i	.	.	.
O=C(c1cc(-c2ccccn2)nc2ccc(Br)cc12)N1CCc2ccccc2C1	.	.	65.7*	.	i
Cc1ccccc1S(=O)(=O)c1c(C)cc(C)n(CC(C)C)c1=O	i	i	69.6*	8.8	+
